Many of the other results were omitted from the sample, so hits are more common in it than they were.
AMA1 RON2 block: qHTS for Inhibitors of AMA1-RON; Towards Development of Antimalarial Drug Lead: Primary Screen. AlphaScreen AMA1-biotinylated RON2 peptide binding. Potency, µM (titrated, usually from 58.2 µM), for inactives: at the top dose activity change, negative = inhibition, most hits filed as inhibitors. hit rate 0.2% among 360,000. AID 720542, 2013; active = well fitted inhibition curve with a large enough effect; inconclusive = small, poorly fitted or top-dose-only effect; inactive = no such curve, though single readings can be large or run the other way;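 note: potency is the fitted concentration of half-maximal effect; 0% = vehicle wells and -100% = peptide control; nearly all actives have a fitted effect of over 45% in size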
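AMA1 (3D7) with his tag at 25 nM final met compounds first, then biotinylated RON2 peptide at 25 nM; detection used donor plus acceptor beads, 10 µg/mL apiece, read by AlphaScreen after 30 min at room temperature.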
MARV entry inh: qHTS for inhibitors of binding or entry into cells for Marburg Virus | Potency, µM (series often up to 37.8 µM), for inactives: top-dose activity change, negative = inhibition, most hits filed as inhibitors | hit rate 1.8% among 300,000 | AID 540276, 2011 | Marburg virus pseudotyped entry inhibition, cell reporter; calls by dose curve; tested in HEK293 cells; note: potency is the fitted concentration of half-maximal effect; % is set by controls: 0 for no effect and ±100 for the full control effect
Shiga inhibitor: A qHTS for Small Molecule Inhibitors of Shiga Toxin; hit rate 9.2% among 290,000; AID 2315, 2010; inhibition, % at 38.7 µM; Vero cells, Shiga toxin protein synthesis inhibition reporter; in the data active = inhibition mostly above about 28%, no sharp cut-off; inactive = mostly below about 43%; note: 0% is about no effect
Cycloheximide cs: Cycloheximide Counterscreen for Small Molecule Inhibitors of Shiga Toxin. cell reporter, cycloheximide protein synthesis inhibition counterscreen. max response, %. hit rate 12% among 300,000. AID 2314, 2010; in the data active = max response mostly above about 13%, no sharp cut-off; inactive = mostly below about 14%; note: read at 38.3 µM for the half of the compounds with a filed dose; 0% is about no effect
Lassa entry inh: qHTS for Inhibitors of binding or entry into cells for Lassa Virus; Lassa virus pseudotype entry inhibition, cell reporter; Potency, µM (doses to about 37.9 µM), without a hit: at the highest dose activity change, negative = inhibition, most hits filed as inhibitors; hit rate 1.2% among 300,000; AID 540256, 2011; calls by dose curve; tested in HEK293 cells; note: potency is the fitted concentration of half-maximal effect; % is set by controls: 0 for no effect and ±100 for the full control effect; nearly all actives have a fitted effect of over 50% in size
* hit, by the source's call; u = inconclusive; x = not tested or not shown; [ ] = dose if it differs, or a comment.

SMILES | AMA1 RON2 block | MARV entry inh | Shiga inhibitor | Cycloheximide cs | Lassa entry inh
CC(=O)c1ccc(/C=C/c2nc3ccccc3n2C)o1 | 0.0% | u | 60.8* | 38.2* | u
Fc1ccc(NC2=NCCS2)cc1Cl | 3.7% | 17.1% | 5.6 | -0.3 | 14.3%
Cc1oc(-c2ccc(-c3ccccc3)cc2)nc1CN(C)C1CCOC1 (stereo not given) | -13.1% | x | 75.0* | 60.1* | x
C/C(CC(=O)Nc1ccc2c(c1)OCCO2)=N\NC(=O)COc1ccccc1 | 29.0% | 1.0%[46.1 µM] | 14.5 | 10.1 | 6.1%
C/C(=N/NC(=O)C1CCCC1)c1ccc(NC(=O)C(F)(F)F)cc1 | x | x | 32.3 | 19.2* | x
O=C(NN=C1CCCCCC1)c1ccncc1 | 63.4% | -25.3%[46.1 µM] | 2.7 | 15.8 | u
Cc1onc(-c2ccccc2Cl)c1C(=O)O/N=C(\N)c1ccccc1 | -13.0% | x | 19.0 | 23.1* | x
CCOC(=O)c1ccc(NC(=O)CSc2ccc(-c3cccnc3)nn2)cc1 | 7.6% | u | 53.9 | 16.4* | u
Cc1cccc(NC(=O)c2ccc(S(=O)(=O)N3CCOCC3)cc2)n1 | -0.3% | x | 9.5 | 3.8 | x
CCOc1ccc(NC(=O)CSc2nnc(CNC(=O)C34CC5CC(CC(C5)C3)C4)n2CC)cc1 | x | -5.9%[46.1 µM] | x | x | -10.0%[46.1 µM]
Oc1ccccc1-c1cc(C(F)(F)F)[nH]n1 | x | x | -5.9 | 9.8 | x
O=c1c2c3c(sc2nc2n1CCCS2)CCCC3 | 3.1% | 12.1% | 51.8 | 41.8* | u
O=C(Nc1ccc(Cl)cc1)C1CCCN(c2cnccn2)C1 (stereo not given) | -2.1% | x | 23.0 | 23.5* | x
COc1ccc(-c2nc3c4ccccc4n(CC(=O)Nc4cc(F)ccc4F)c(=O)n3n2)cc1 | x | x | x | x | 14.1%[46.1 µM]
O=[N+]([O-])c1ccc(S(=O)(=O)NCCN2CCOCC2)cc1 | 7.3% | 0.0%[46.1 µM] | 51.0* | 2.2 | 0.9%
COc1ccc(CCN2C(=O)c3ccccc3NC2c2cc(Cl)c(O)c(OC)c2)cc1 (stereo not given) | -13.1% | u | -6.1 | -1.8 | 5.62µM*
C(=Nc1cccc2c(N=Cc3ccco3)cccc12)c1ccco1 | -7.8% | x | 47.1* | 16.6 | x
Cc1cccc(C)c1NC(=O)c1nc(SC(C)C)ncc1Cl | x | u | x | x | -2.5%[46.1 µM]
C=C1[C@@H](O)[C@H](CC(C)C)N(Cc2ccccc2Br)S1(=O)=O | 8.5% | x | x | x | x
COC(=O)c1c(C)[nH]c(C=Nc2ccc(OC)cc2)c1C | -12.6% | u | -3.9 | -2.8 | -2.1%[46.1 µM]
CC(C)C[C@H]1COc2cccc(N3CCSCC3)c2S(=O)(=O)N1 | -7.1% | x | x | x | x
O=C(N/N=C/c1ccc(O)cc1)c1cc(-c2ccccc2)nc2ccccc12 | 16.7% | x | 65.3* | 34.0* | x
COc1ccccc1Nc1ncnc2c1c(C)c(C)n2CCO | -8.7% | 1.0%[46.1 µM] | 60.8* | 42.1* | 28.7%[46.1 µM]
O=C(CCc1ccc(S(=O)(=O)NC2CCCCC2)cc1)Nc1ccccc1 | -1.4% | -8.3% | 3.4 | -1.2 | 5.5%
N/C(Cn1cncn1)=N\OC(=O)c1ccc(Cl)cc1Cl | 19.1% | 19.9%[46.1 µM] | 57.6 | 9.0 | u
SMILES | AMA1 RON2 block | MARV entry inh | Shiga inhibitor | Cycloheximide cs | Lassa entry inh
Nc1ccc2c(c1)Cc1cc([N+](=O)[O-])ccc1-2 | 6.3% | u | 66.8* | 41.7* | u
COc1ccc(C(=O)Nc2ccc3c(c2)C(=O)c2ccccc2C3=O)cc1OC | -15.3% | 7.8% | 21.9 | 31.1* | 3.6%
O=C(COc1ccc(Br)cc1Cl)NC(=S)N1CCc2ccccc21 | 33.3% | 0.7%[46.1 µM] | 50.1* | 35.5* | u
COc1cc(C(=O)N/N=C(\C)c2ccc(NC(=O)Cc3ccccc3)cc2)ccc1O | 10.8% | x | 45.1* | 39.2* | x
NCCNCCN | x | x | 91.5* | 43.5* | x
CCOc1nc2cnccc2n(CC(=O)Nc2c(C)cccc2CC)c1=O | -4.9% | x | 32.9 | -6.3 | x
CCCCC(CC)C(=O)Oc1ccc(O)c(C(C)(C)C)c1 (stereo not given) | 35.6% | u | 24.5 | 8.5 | 10µM*
CCOC(=O)c1cnc(SC2CCc3ccccc3C2=O)nc1N (stereo not given) | -5.8% | -1.4% | 70.9* | 33.0* | -5.4%
Fc1ccccc1CCNCc1ccccc1 | 7.7% | u | 3.8 | 1.6 | 1.1%
O=C(NCc1cccnc1)C1CCCN(S(=O)(=O)c2ccc(Cl)cc2)C1 (stereo not given) | 8.9% | 8.2% | 11.4 | 36.4* | 4.2%
O=C(CNC(=O)c1ccc(Br)cc1)NCc1cccnc1 | -2.6% | 11.7%[46.1 µM] | -14.2 | -6.1 | 3.3%[46.1 µM]
COc1ccc(/C=N/Nc2nc3ccccc3s2)cc1O | 3.3% | u | 68.1* | 32.6 | u
CN(Cc1ccccc1)C(=O)COC(=O)C1CCN(S(=O)(=O)c2ccc3c(c2)OCCO3)CC1 | 15.0% | 7.8% | x | x | 8.4%
Cc1cccc(-n2ncc3c(N4CCCC4)ncnc32)c1 | -4.1% | u | 85.5* | 32.5* | u
COc1ccc(-c2c(C)nc3c(-c4ccccn4)cnn3c2N)cc1 | 24.1% | u | 96.3* | 59.5* | u
N#C/C(=C\c1cn(CCOc2ccccc2)c2ccccc12)C(=O)NCc1ccco1 | 26.8% | -38.5% | 12.9 | 16.0* | 0.3%
C#CCn1cccc(C(=O)Nc2ccc(OC)cc2)c1=O | -3.1% | x | 46.1* | 18.4* | x
Cc1ccc2nc(SCC(=O)NC(=O)NCc3ccco3)[nH]c2c1 | -14.5% | 14.4% | 13.3 | 12.8* | -9.0%
CC1CCCN(C2=C(NS(=O)(=O)c3ccc(Cl)cc3)C(=O)c3ccccc3C2=O)C1 (stereo not given) | u | u | 40.1* | 22.2* | u
Cc1cccc(NC(=O)CN2C(=O)C3(SCC(=O)N3c3ccccc3)c3ccccc32)c1 (stereo not given) | x | x | x | x | 31.4%[46.1 µM]
O=C(N/N=C/c1ccc(-c2ccccc2[N+](=O)[O-])o1)c1cncc(Br)c1 | 46.9% | 4.0% | -1.8 | 0.6 | -0.5%
CCc1cccc2c(C(=O)COC(=O)c3cnc(C)cn3)c[nH]c12 | -6.4% | u | x | x | 20.5%
CCN(C(=O)COC(=O)c1cccnc1Nc1cccc(C(F)(F)F)c1)C1CCS(=O)(=O)C1 (stereo not given) | 44.8% | -2.0% | 50.8* | 41.9* | -13.2%
Cc1sc(NC(=O)CN2CCOCC2)nc1-c1ccc2c(c1)CCN2S(=O)(=O)c1ccccc1 | 0.7% | 13µM* | -2.4 | -3.7 | u
CCn1cc(S(=O)(=O)c2ccccc2)c(=O)c2cc(F)c(N3CCCCCC3)cc21 | x | x | x | x | -18.5%[46.1 µM]
SMILES | AMA1 RON2 block | MARV entry inh | Shiga inhibitor | Cycloheximide cs | Lassa entry inh
Cc1ccc2nc(-c3ccc(NC(=O)COC(=O)c4ccc(=O)[nH]c4)cc3)sc2c1 | -22.1% | u | 61.3* | 65.2* | u
COc1ccc(NC(=O)c2cc3c([nH]c2=O)CC(c2ccccc2)CC3=O)cc1 (stereo not given) | x | x | x | x | 22.3%[46.1 µM]
CS(=O)(=O)Nc1ccc(C(=O)NCCc2ccccc2)cc1 | -0.7% | 28.6% | 69.2* | 30.6* | 7.4%
COC(=O)c1ccc(COc2ccc(C)c(C)c2)o1 | 2.8% | x | 97.8* | 26.7* | x
Cc1cc(NC(=O)c2cc(C(C)C)on2)no1 | -17.8% | 16.4% | 67.4* | 48.1* | 1.2%
CC(=O)Nc1ccc(S(=O)(=O)c2ccnc3cc(Cl)ccc23)cc1 | 6.4% | x | x | x | x
Cc1cc(C)n(CC(=O)N/N=C/c2ccc([N+](=O)[O-])s2)n1 | 82.0% | u | 40.6 | -2.3 | u

Compound activity: PubChem BioAssay, National Center for Advancing Translational Sciences (NCATS)
